Results: article PMC7862700, “An all-to-all approach to the identification of sequence-specific readers for epigenetic DNA modifications on cytosine”

Assays:
Assay in all cases: DAPPL (digital affinity profiling via proximity ligation, sequencing); 10 mM Tris-HCl pH 7.5, 50 mM NaCl, 1 mM DTT, 4% glycerol, room temperature, 30 min; GST-TFs on glutathione beads, 16-mer random dsDNA library, 0.1% formaldehyde crosslink after washing; high values mean tight binding
FEV = molecular target: T1, FEV (Homo sapiens, UniProt Q99581 1-238); details: protein: recombinant; tags: N-terminal GST; dsDNA, one strand shown
T1 sequence: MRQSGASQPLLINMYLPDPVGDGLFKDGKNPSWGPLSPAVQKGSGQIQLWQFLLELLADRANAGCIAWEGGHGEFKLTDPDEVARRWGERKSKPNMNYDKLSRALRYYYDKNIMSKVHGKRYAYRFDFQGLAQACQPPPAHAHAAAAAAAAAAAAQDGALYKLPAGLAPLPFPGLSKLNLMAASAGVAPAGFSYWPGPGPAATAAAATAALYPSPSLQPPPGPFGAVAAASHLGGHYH
Method in brief: (§1)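 The binding signal reported is, for every hexamer, its read frequency for a factor over its read frequency for the tag-only sample. Reads came from pools of yeast-expressed, GST-fused human transcription factors on glutathione beads, barcoded with DNA and mixed with that sample, which were incubated with 200 nmole of a random double-stranded 16-mer DNA library in Tris/NaCl/DTT/glycerol buffer at room temperature for 30 min. After washing, the pools were crosslinked with 0.1% formaldehyde, proximity-ligated with BsaI/T4 ligase for 1 h at 37 °C, PCR-amplified and sequenced on an Illumina NextSeq500.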

ETV5 = ETV5 (Homo sapiens, UniProt P41161 1-510); details: protein: recombinant; tags: N-terminal GST; dsDNA, one strand shown
Method in brief: as §1

HSF1 = HSF1 (Homo sapiens, UniProt Q00613 1-529); details: protein: recombinant; tags: N-terminal GST; chain copies: 3; dsDNA, one strand shown
Method in brief: as §1

SPIC = molecular target: T2, SPIC (Homo sapiens, UniProt Q8N5J4 1-248); details: protein: recombinant; tags: N-terminal GST; dsDNA, one strand shown
T2 sequence: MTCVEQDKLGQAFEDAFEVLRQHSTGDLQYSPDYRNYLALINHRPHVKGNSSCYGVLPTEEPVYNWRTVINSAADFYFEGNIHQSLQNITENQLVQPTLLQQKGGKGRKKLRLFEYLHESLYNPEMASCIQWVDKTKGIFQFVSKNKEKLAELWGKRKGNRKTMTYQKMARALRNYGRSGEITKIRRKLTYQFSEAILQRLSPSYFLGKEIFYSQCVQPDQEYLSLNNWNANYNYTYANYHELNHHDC
Method in brief: as §1

ELF4 = ELF4 (Homo sapiens, UniProt Q99607 1-663); details: protein: recombinant; tags: N-terminal GST; dsDNA, one strand shown
Method in brief: as §1

ELK4 = molecular target: T3, ELK4 (Homo sapiens, UniProt P28324-2 1-405); details: protein: recombinant; tags: N-terminal GST; dsDNA, one strand shown
T3 sequence: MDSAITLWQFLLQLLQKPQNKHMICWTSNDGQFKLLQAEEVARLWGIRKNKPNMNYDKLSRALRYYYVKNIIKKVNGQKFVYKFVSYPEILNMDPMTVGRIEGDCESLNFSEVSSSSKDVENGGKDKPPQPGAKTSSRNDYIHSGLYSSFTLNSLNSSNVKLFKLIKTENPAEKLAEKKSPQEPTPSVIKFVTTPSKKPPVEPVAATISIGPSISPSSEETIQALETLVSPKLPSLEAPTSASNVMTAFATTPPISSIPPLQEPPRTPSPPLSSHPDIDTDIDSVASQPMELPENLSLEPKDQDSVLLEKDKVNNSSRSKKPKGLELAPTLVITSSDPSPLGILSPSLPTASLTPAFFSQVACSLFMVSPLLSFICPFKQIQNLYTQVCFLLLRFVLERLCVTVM
Method in brief: as §1

ETV2 = molecular target: T4, ETV2 (Homo sapiens, UniProt O00321 1-342); details: protein: recombinant; tags: N-terminal GST; dsDNA, one strand shown
T4 sequence: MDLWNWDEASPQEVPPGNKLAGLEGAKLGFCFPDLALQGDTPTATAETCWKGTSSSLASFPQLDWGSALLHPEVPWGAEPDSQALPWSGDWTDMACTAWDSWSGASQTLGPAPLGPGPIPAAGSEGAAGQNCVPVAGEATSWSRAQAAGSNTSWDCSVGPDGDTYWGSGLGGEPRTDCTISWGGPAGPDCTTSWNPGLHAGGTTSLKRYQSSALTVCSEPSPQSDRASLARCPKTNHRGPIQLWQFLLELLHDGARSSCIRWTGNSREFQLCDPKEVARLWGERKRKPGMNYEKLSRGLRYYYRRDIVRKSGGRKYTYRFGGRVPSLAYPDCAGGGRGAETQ
Method in brief: as §1

ELF3 = molecular target: T5, ELF3 (Homo sapiens, UniProt P78545 1-371); details: protein: recombinant; tags: N-terminal GST; dsDNA, one strand shown
T5 sequence: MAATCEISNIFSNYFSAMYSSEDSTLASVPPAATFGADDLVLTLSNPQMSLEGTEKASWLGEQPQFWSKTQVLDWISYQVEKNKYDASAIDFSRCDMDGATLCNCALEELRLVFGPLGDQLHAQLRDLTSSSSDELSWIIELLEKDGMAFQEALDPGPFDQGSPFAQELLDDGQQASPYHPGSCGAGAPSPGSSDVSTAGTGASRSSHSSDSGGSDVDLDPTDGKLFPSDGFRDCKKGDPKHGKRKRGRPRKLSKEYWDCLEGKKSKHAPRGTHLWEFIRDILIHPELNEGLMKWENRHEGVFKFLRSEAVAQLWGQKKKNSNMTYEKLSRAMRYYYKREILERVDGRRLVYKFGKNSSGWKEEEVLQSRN
Method in brief: as §1

CRX = CRX (Homo sapiens, UniProt O43186 1-299); details: protein: recombinant; tags: N-terminal GST; dsDNA, one strand shown
Method in brief: as §1

ETV1 = ETV1 (Homo sapiens, UniProt P50549 1-477); details: protein: recombinant; tags: N-terminal GST; dsDNA, one strand shown
Method in brief: as §1

ERF = molecular target: T6, ERF (Homo sapiens, UniProt P50548 1-548); details: protein: recombinant; tags: N-terminal GST; dsDNA, one strand shown
T6 sequence: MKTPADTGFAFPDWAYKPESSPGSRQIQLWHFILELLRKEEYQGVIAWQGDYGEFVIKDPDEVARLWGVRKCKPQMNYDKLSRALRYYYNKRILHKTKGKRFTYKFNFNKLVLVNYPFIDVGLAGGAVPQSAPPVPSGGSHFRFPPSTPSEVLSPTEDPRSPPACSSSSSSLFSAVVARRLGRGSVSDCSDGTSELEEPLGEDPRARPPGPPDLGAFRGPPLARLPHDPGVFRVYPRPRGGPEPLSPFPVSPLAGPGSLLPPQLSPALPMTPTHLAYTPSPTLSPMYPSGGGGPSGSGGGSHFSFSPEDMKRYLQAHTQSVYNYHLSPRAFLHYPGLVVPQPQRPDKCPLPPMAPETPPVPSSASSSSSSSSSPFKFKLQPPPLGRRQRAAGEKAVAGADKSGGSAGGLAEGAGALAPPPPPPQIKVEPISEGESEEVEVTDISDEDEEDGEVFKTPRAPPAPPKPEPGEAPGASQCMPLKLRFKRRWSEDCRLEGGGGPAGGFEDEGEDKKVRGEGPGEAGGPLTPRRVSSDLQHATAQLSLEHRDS
Method in brief: as §1

ETV3L = molecular target: T7, ETV3L (Homo sapiens, UniProt Q6ZN32 1-361); details: protein: recombinant; tags: N-terminal GST; dsDNA, one strand shown
T7 sequence: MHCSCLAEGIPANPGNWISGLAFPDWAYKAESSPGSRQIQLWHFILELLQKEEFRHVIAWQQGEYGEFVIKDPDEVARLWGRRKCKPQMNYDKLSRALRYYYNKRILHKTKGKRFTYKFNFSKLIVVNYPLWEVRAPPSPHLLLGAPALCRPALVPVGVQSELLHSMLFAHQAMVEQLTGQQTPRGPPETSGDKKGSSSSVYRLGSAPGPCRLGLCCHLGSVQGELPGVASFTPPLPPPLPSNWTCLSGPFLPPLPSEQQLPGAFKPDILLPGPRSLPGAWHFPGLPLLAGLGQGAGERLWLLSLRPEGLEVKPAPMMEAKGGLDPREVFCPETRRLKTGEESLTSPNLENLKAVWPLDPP
Method in brief: as §1

ETS2 = molecular target: T8, ETS2 (Homo sapiens, UniProt P15036 1-469); details: protein: recombinant; tags: N-terminal GST; dsDNA, one strand shown
T8 sequence: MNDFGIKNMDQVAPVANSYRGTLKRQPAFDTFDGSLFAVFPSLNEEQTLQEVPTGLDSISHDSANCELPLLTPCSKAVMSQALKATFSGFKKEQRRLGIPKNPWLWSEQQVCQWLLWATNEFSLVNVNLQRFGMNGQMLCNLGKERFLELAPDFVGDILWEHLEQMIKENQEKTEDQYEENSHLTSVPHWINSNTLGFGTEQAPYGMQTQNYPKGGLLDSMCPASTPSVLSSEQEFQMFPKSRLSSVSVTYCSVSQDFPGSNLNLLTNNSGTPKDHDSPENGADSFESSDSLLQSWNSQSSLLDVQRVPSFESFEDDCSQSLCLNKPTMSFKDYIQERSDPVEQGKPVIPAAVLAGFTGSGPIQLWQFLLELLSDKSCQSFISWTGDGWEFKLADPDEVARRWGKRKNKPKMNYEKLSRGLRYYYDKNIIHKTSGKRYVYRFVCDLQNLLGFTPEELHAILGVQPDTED
Method in brief: as §1

SPDEF = molecular target: T9, SPDEF (Homo sapiens, UniProt O95238 1-335); details: protein: recombinant; tags: N-terminal GST; dsDNA, one strand shown
T9 sequence: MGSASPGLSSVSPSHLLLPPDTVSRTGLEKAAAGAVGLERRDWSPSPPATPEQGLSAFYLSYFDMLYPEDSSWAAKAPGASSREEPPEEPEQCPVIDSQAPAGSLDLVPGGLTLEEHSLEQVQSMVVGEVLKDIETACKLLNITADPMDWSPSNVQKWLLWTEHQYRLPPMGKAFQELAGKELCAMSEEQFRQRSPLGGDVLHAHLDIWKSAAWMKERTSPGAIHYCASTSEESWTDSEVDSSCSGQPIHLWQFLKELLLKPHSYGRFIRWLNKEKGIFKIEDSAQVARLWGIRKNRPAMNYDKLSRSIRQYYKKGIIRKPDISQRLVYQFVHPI
Method in brief: as §1

ETV7 = molecular target: T10, ETV7 (Homo sapiens, UniProt Q9Y603 1-341); details: protein: recombinant; tags: N-terminal GST; dsDNA, one strand shown
T10 sequence: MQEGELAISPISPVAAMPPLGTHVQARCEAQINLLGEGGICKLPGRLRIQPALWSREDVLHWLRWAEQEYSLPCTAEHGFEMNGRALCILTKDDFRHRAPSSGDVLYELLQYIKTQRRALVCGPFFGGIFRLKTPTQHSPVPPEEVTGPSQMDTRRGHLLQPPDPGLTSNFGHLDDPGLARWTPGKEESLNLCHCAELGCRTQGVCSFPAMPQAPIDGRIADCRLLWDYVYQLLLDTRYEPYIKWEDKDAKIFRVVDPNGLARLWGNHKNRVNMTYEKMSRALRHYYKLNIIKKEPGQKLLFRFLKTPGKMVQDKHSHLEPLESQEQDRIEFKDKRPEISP
Method in brief: as §1

ELF5 = molecular target: T11, ELF5 (Homo sapiens, UniProt Q9UKW6-2 1-255); details: protein: recombinant; tags: N-terminal GST; dsDNA, one strand shown
T11 sequence: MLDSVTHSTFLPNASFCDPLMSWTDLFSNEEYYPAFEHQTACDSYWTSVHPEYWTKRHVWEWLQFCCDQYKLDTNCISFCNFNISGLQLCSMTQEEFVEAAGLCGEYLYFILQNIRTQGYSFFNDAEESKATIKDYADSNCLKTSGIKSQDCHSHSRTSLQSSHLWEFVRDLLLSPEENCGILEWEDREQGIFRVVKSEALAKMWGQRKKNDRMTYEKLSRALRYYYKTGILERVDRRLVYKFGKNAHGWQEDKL
Method in brief: as §1

ETV3 = molecular target: T12, ETV3 (Homo sapiens, UniProt P41162-2 1-143); details: protein: recombinant; tags: N-terminal GST; dsDNA, one strand shown
T12 sequence: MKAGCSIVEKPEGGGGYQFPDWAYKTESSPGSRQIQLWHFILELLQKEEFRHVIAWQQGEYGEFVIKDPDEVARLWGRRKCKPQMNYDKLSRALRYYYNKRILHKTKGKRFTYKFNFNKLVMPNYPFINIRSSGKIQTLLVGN
Method in brief: as §1

ETV6 = ETV6 (Homo sapiens, UniProt P41212 1-452); details: protein: recombinant; tags: N-terminal GST; dsDNA, one strand shown
Method in brief: as §1

ETV1, sequence (P50549 whole entry): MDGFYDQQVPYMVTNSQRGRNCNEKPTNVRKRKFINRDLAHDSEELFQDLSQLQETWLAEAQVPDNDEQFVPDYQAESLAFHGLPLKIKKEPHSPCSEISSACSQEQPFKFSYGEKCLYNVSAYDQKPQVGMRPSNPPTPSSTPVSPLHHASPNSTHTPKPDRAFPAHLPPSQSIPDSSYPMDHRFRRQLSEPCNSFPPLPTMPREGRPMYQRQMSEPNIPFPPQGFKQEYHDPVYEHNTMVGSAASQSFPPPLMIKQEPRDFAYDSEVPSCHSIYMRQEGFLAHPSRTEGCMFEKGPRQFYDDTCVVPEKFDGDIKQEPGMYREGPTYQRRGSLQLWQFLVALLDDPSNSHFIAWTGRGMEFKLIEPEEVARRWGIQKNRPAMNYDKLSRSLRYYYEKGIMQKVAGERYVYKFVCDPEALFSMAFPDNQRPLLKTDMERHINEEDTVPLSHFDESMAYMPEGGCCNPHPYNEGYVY
ETV6, sequence (P41212 whole entry): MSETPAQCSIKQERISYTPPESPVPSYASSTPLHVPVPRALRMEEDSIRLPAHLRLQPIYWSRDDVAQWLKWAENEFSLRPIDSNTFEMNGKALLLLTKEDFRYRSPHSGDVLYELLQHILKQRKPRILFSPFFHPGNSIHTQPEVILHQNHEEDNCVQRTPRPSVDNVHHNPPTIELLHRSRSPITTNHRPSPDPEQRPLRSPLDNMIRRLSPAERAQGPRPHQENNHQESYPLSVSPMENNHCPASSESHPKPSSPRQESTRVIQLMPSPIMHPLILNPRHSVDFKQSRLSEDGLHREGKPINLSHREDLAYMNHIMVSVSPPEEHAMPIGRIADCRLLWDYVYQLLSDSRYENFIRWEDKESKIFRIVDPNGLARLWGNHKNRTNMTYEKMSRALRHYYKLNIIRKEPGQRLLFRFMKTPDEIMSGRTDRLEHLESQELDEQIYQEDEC
ELF4, sequence (Q99607 whole entry): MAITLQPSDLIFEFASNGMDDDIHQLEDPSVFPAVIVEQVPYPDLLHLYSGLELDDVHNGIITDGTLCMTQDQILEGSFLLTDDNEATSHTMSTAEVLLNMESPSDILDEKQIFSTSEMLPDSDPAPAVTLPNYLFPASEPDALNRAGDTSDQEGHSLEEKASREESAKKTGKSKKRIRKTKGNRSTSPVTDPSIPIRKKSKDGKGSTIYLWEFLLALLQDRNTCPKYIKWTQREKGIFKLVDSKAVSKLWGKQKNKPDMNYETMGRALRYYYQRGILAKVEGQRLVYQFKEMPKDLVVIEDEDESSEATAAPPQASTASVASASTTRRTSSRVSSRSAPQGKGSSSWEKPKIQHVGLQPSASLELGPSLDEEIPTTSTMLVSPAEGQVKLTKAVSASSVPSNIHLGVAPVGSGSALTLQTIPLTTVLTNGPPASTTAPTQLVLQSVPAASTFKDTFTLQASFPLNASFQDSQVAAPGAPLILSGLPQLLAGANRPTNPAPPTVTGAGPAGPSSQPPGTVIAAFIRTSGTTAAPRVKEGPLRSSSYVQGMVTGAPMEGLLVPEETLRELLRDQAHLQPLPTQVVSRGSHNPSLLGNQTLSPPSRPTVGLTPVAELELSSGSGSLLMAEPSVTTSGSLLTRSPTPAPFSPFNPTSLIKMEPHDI
HSF1, sequence (Q00613 whole entry): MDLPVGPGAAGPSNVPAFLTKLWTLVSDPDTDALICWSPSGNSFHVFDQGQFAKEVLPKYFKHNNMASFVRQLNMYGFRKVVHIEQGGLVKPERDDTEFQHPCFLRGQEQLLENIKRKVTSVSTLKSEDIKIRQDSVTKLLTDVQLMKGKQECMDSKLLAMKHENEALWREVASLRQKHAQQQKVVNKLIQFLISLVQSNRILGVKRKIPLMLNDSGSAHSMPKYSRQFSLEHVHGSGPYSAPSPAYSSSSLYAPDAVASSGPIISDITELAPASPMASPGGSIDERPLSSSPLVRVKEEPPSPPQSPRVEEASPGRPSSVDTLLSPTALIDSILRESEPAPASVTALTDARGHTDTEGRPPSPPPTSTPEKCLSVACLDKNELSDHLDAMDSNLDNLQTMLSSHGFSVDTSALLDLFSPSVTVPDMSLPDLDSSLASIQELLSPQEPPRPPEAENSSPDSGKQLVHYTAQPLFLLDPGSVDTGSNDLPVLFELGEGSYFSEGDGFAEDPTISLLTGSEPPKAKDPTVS
ETV5, sequence (P41161 whole entry): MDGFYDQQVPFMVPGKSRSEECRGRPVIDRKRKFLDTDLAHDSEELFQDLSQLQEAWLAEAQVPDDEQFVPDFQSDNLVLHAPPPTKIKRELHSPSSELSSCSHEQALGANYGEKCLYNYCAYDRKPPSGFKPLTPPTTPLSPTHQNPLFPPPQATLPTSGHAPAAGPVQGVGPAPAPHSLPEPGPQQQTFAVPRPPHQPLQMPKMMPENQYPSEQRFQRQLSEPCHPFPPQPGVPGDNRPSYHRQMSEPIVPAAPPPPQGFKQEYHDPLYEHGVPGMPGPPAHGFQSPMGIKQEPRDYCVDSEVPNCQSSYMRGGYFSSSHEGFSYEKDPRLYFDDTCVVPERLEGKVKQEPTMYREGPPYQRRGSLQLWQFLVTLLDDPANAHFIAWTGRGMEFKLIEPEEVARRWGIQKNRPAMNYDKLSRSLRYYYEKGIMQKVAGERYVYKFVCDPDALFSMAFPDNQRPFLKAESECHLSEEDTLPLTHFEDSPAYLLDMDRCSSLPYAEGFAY
CRX, sequence (O43186 whole entry): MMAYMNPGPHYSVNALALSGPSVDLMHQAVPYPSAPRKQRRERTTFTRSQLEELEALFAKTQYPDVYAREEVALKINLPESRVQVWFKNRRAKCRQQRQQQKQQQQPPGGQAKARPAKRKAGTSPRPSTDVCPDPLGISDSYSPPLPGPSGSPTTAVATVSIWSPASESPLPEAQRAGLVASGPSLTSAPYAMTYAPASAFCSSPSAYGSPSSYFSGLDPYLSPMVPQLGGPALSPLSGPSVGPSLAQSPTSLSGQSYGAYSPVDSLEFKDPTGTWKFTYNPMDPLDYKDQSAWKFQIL

CCTTAC
binding signal (FEV): 1.21 fold enrichment (6-mer frequency, TF over GST control)
binding signal (ETV5): 1.36 fold enrichment (6-mer frequency, TF over GST control)
binding signal (HSF1): 1.15 fold enrichment (6-mer frequency, TF over GST control)
binding signal (SPIC): 1.22 fold enrichment (6-mer frequency, TF over GST control)
binding signal (ELF4): 1.38 fold enrichment (6-mer frequency, TF over GST control)
binding signal (ELK4): 1.13 fold enrichment (6-mer frequency, TF over GST control)
binding signal (ETV2): 1.33 fold enrichment (6-mer frequency, TF over GST control)
binding signal (ELF3): 1.34 fold enrichment (6-mer frequency, TF over GST control)
binding signal (CRX): 1.17 fold enrichment (6-mer frequency, TF over GST control)
binding signal (ETV1): 1.21 fold enrichment (6-mer frequency, TF over GST control)
binding signal (ERF): 1.32 fold enrichment (6-mer frequency, TF over GST control)
binding signal (ETV3L): 1.26 fold enrichment (6-mer frequency, TF over GST control)
binding signal (ETS2): 1.3 fold enrichment (6-mer frequency, TF over GST control)
binding signal (SPDEF): 1.33 fold enrichment (6-mer frequency, TF over GST control)
binding signal (ETV7): 1.36 fold enrichment (6-mer frequency, TF over GST control)
binding signal (ELF5): 1.69 fold enrichment (6-mer frequency, TF over GST control)
binding signal (ETV3): 1.31 fold enrichment (6-mer frequency, TF over GST control)
binding signal (ETV6): 1.28 fold enrichment (6-mer frequency, TF over GST control)
